Shown are actives, neighbours in structure and some others; about 2.9% of the full set was active somewhere.
GLP1R ag = qHTS of GLP-1 Receptor Agonists | Glucagon-like peptide 1 receptor (Homo sapiens), P43220 | AID 624172, 2012 | Potency, µM (series often up to 45.6 µM), for inactives: at the top dose activation, actives largely listed as activators | HEK293 GLP-1R CRE-luciferase, luminescence, 4-6 h; cells express a hypersensitive GLP-1R form | 380,000 tested, 0.007% active; also: potency is read from the fitted curve at half-maximal effect; % of control where 0% means no effect
GLP1R inv ag = qHTS of GLP-1 Receptor Inverse Agonists (Inhibition Mode) | Glucagon-like peptide 1 receptor (Homo sapiens), P43220 | HEK293 GLP-1R CRE-luciferase, luminescence, 24 h; GLP-1R form is constitutively active | Potency, µM (doses to about 38.3 µM), inactives show top-dose activity change, negative = inhibition, hits mostly inhibitors | 410,000 tested, 1.6% active | AID 624417, 2012; also: potency is read from the fitted curve at half-maximal effect; % is scaled to controls: 0 for no effect and ±100 for the full control effect; nearly all actives have a fitted effect of over 55% in size
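qHTS in 1536-well format: reporter HEK293 cells expressing constitutive GLP-1R activity in DMEM + 10% Nu serum, 24 hr with compounds at 37 deg C, luminescence read after 12 min with detection reagent.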
LDHA block = qHTS assay for inhibitors of human lactate dehydrogenase; L-lactate dehydrogenase A chain (Homo sapiens), P00338; purified LDHA, NADH/diaphorase-resazurin fluorescence; hits give low values; activity change, % (values are at about 110 or 230 µM); 480,000 tested, 0.15% active; AID 1347041, 2019; in the data active = activity change below about -30%; inconclusive = mostly about -25% to -30%;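 also: plate controls were DMSO wells for no effect and wells without enzyme for full effect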
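LDH5 2 nM; NADH 0.06 mM, pyruvate 0.2 mM; 200 mM Tris pH 7.4, EDTA, Tween-20; 5 min RT. Detection: diaphorase 0.133 mg/mL + resazurin 37 µM, fluorescence ex540/em590 at 0 and 20 min; normalized to enzyme-free and DMSO wells.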
ClpP mod = qHTS Assay for Activators of ClpP. ATP-dependent Clp protease proteolytic subunit (Bacillus subtilis (strain 168)), P80244. purified B. subtilis ClpP, FRET peptide cleavage, 20 min. Potency, µM (titrated, usually from 57.5 µM), inactives show at the top dose activity change, negative = active. 340,000 tested, 1.9% active; active = well fitted falling curve with a large enough effect; inconclusive = small, poorly fitted or top-dose-only effect; inactive = no such curve, though single readings can be large or run the other way; also: potency is read from the fitted curve at half-maximal effect; the source files actives as falling curves though it sought activators and does not explain the sign; nearly all actives have a fitted effect of over 65% in size
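ClpP 10 microg/mL final, pH 8 Tris/KCl buffer with BSA, glycerol, Tween-20; compound pinned in; FRET-FV substrate; RT 20 min; Ex320/Em430; ΔFRET vs ADEP 5.8 microM, DMSO, no enzyme.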
GLP1R cytotox = qHTS of GLP-1 Receptor Inverse Agonists: Cytotox Screen | HEK293 cAMP-luciferase reporter cells, luminescence, 24 h | Potency, µM (titrated, usually from 38.3 µM), for inactives: top-dose activity change, negative = inhibition, usual class: inhibitors | 410,000 tested, 0.13% active | AID 624418, 2012;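 also: loss of luciferase light is scored as toxicity; potency is read from the fitted curve at half-maximal effect; % is scaled to controls: 0 for no effect and ±100 for the full control effect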
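Compound-treated cells are incubated 24 hr at 37 deg C under 5% CO2 after a 12 hour attachment period, then luciferase detection reagent is added and luminescence is measured following 12 min at room temperature; lowered signal indicates toxicity.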
p53 reactivator = qHTS assay for re-activators of p53 using a Luc reporter; H1299 p53-A138V BP100-luciferase reporter, luminescence, 24 h; Potency, µM (titrated, usually from 92.2 µM), for the others: at the top dose activity change, positive = activation, most hits filed as activators; 320,000 tested, 0.063% active; also: potency is read from the fitted curve at half-maximal effect; % of control where 0% means no effect; nearly all actives have a fitted effect of over 45% in size
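p53-null H1299 cells stably carrying temperature-sensitive p53-A138V and a BP100-luciferase reporter were pinned with compounds (4-point, 1:5 series) and held 24 hrs at 37 deg C. Luminescence was read 10 min after detection reagent.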
* = called active by the depositor; ? = inconclusive; / = no result given. Unless noted, calls follow the shape of the dose curve; as a rule, active = well fitted curve in the direction sought with a large enough effect; inconclusive = small, poorly fitted or top-dose-only effect, or another doubt; inactive = no such curve, though single readings can be large; an effect the other way counts as inactive or inconclusive.

SMILES	GLP1R ag	GLP1R inv ag	LDHA block	ClpP mod	GLP1R cytotox	p53 reactivator
COc1ccc(S(=O)(=O)NCC2CC3C=CC2C3)cc1OC (centres undefined)	0%	4%	-4	4%	10%	25%
N/C(=N/OCC(=O)Nc1cccc2ccccc12)c1nonc1N	1%	1%	-2	-3%	-5%	-18%
CCc1ccc(C(=O)N/N=C/c2cccc3ccccc23)nc1	4%	-19%	-8	-2%	-9%	32µM*
COc1ccc2c(c1)c1ncn(CCN3CCCC3)c(=O)c1n2C	21%	5%	1	32µM*	-9%	-1%
Cc1ccc(C(=O)Nc2ccncc2)cc1[N+](=O)[O-]	-4%	12%	1	2%	13%	-1%
Cc1ccc(C(=O)N2CCN(c3ccccc3F)CC2)cc1NC1=NC2CS(=O)(=O)CC2S1 (centres undefined)	8%	2%	0	-2%	6%	6%
Cc1ccc(C(=O)Nc2ccc(-c3nc4ccccc4s3)c(C)c2)cc1	/	/	2	/	/	/
O=C(O)COc1ccccc1/C=C1\C(=O)Nc2ccc(Br)cc21	0%	18%	-4	25µM*	-1%	/
CN1CCN(CC2(O)CCN(S(=O)(=O)c3ccc(Cl)cc3)CC2)CC1	4%	0.89µM*	-9	/	15%	2%
CCCCN(CC)C(=O)CSc1c2c(nc3ccc(Cl)cc13)CCCC2	/	10µM*	7	-4%	?	/
Cc1[nH]nc(-c2cccnc2)c1N=NN(C)C	-17%	?	5	-1%	10µM*	/
Cn1c(=O)[nH]c(=O)c2c1nc(CN1CCN(c3cccc(Cl)c3)CC1)n2CCCc1ccccc1	0%	6%	-8	0%	-23%	-8%
O=c1c2c3c(sc2n(Cc2cc(=O)n4ccccc4n2)c(=O)n1-c1ccc(Cl)cc1)CCC3	/	5%	-1	-2%	0%	/
COc1ccc(-n2ncc3c2CC(C)(C)CC3NC(=O)c2oc(C)cc2C)cc1 (centres undefined)	-1%	-25%	-1	-2%	-1%	-9%
Cc1cccc(CN2CCN(C(=O)c3cccc4ccccc34)CC2)c1	10%	?	-10	32µM*	-12%	-1%
O=C(CC1C(=O)N(c2ccccc2)C(=S)N1c1ccccc1)c1ccc(Br)cc1 (centres undefined)	9%	11µM*	-11	/	1%	-8%
Cc1ccc(S(=O)(=O)/C(=C/Cl)NC(=O)c2ccccc2)cc1	-8%	10µM*	-5	-2%	6.3µM*	-15%
C[C@@]12C(=O)OC(=O)[C@]1(C)C1CCC2O1	-10%	1.8µM*	-15	-3%	?	16%
O=c1[nH]c(-c2ccccc2)nc2sc(-c3ccccc3)cc12	3%	1%	0	/	-30%	14%
CC1CCCCN1C(=O)CSc1nnc(-c2ccco2)n1CC1CCCO1 (centres undefined)	-3%	4%	1	-3%	12%	-2%
CN(C)CCNC(=O)COc1ccc(C23CC4CC(CC(C4)C2)C3)cc1	8%	2.8µM*	-3	/	?	20%
CCCCNC(=O)CSC1=Nc2ccccc2C2=NC(CCC(=O)NCc3ccccc3OC)C(=O)N12 (centres undefined)	/	2%	7	-27%	11%	/
CCC(c1nnnn1CCc1ccccc1)N(Cc1ccco1)Cc1cc2c(C)ccc(C)c2[nH]c1=O (centres undefined)	1%	11µM*	-6	-25%	-25%	2%

Bioassay records deposited in PubChem by National Center for Advancing Translational Sciences (NCATS).
